Results on 40 sequences are retold here after the OligoGym collection.
Further: reference of the scale not given here.

The target of one experiment is C2orf82. The experiment can be described thus: pooled miR-30 sensor sort-seq; sequence = guide strand. Conditions: shRNA.
For the sequence CTCCTGTGGAACATCGTCTGTG, the sensor-assay potency score (higher = more potent) was -1.6.
Regarding AACATCGTCTGTGAGCACCGCA, the sensor-assay potency score (higher = more potent) was 0.28.
Regarding TCGTCTGTGAGCACCGCAGGGG, the sensor-assay potency score (higher = more potent) was -0.778.
Regarding ACGAGCGCCAGCACCACGCAGG, the sensor-assay potency score (higher = more potent) is -1.89.
The sequence TCCTGTGGAACATCGTCTGTGA showed a sensor-assay potency score (higher = more potent) of -0.191.
Sequence TGGTCCAGCCGCTCCTGCGCGG gave a sensor-assay potency score (higher = more potent) of -1.68.
As for CTGTGGAACATCGTCTGTGAGC, the sensor-assay potency score (higher = more potent) was -2.1.
ATCGTCTGTGAGCACCGCAGGG yielded a sensor-assay potency score (higher = more potent) of -1.34.
ACATCGTCTGTGAGCACCGCAG returned a sensor-assay potency score (higher = more potent) of -1.82.
On the same count and under the same terms, the result for TCTCAGCGCGACGACCACGAGC reads -1.5.
TGGAACATCGTCTGTGAGCACC yielded a sensor-assay potency score (higher = more potent) of -1.29.

The target in another experiment is C3orf22. The experiment is described as above. Conditions: shRNA.
As for TCTGTCAGCCACGACAACCTGT, the sensor-assay potency score (higher = more potent) was -0.668.
In turn, TTACTCTGGTGAGACTTCTTGC had a sensor-assay potency score (higher = more potent) of -0.146.
On to AAAGGTTGCACAGTGGAGGTGG, for which the sensor-assay potency score (higher = more potent) turned out to be 1.05.
As for TTCTTGGCAAAATTCTCCTGGG, the sensor-assay potency score (higher = more potent) was -0.771.
As to AACCTGTACGGAAACTTCTTGG, the sensor-assay potency score (higher = more potent) was -1.12.
The same measure, in the same setting: the value for TGTACGGAAACTTCTTGGCAAA was -1.61; that for TTCGAGTCGTTTGTGACCTCCC was 0.262; that for TCCACTTCTTACTCTGGTGAGA was -1.65.
As for TCCTCCACTTCTTACTCTGGTG, the sensor-assay potency score (higher = more potent) was -1.52.
In turn, TTGCACAGTGGAGGTGGTGATG showed a sensor-assay potency score (higher = more potent) of -1.21.
As for TTTATTAGCTTGGTGTAGCTTT, the sensor-assay potency score (higher = more potent) was determined as 0.257.
TTGGCACCAACCTCTTCTGCAG yielded a sensor-assay potency score (higher = more potent) of -0.633.

In a further experiment the target is C3orf33. Described as above. Conditions: shRNA.
In turn, TTGTTCATGTTGTCTTTCCATA came in with a sensor-assay potency score (higher = more potent) of -1.3.
On to TTGAATTTTTCTAAGTAACTTT, for which the sensor-assay potency score (higher = more potent) was -0.235.
TAACTTTCTTTTTTCAAGCTGA returned a sensor-assay potency score (higher = more potent) of -0.0803.
Take TTTAGCTCTTTTTGTAACCATG: the sensor-assay potency score (higher = more potent) is -1.58.
The sequence TTTTTCATAATAACTTTCTTTT registered a sensor-assay potency score (higher = more potent) of -0.968.
For TAAATTTTGATGTCAGTCGAAT, the sensor-assay potency score (higher = more potent) was -0.673.
In turn, TTCTTTTTCAGAGTCTTCCTTC showed a sensor-assay potency score (higher = more potent) of 0.254.
Still for that read-out and setting: the value for TACTCCAGCCAACTTAACCAGC was -1.6; that for TTTGATGTCAGTCGAATGCTTC was -0.51; that for TTAACAAGAACAGTTTTGCCAA was -0.169.
With TATAAGTTCTCTGAACTTCAGT, the sensor-assay potency score (higher = more potent) is -0.164.
As to TCAAGCTGAAATCTGATCCTGT, the sensor-assay potency score (higher = more potent) was 0.793.

The target of a further experiment is C3orf64. Described as above. Conditions: shRNA.
As for TTTCCTACCACAAACAGTGTTA, the sensor-assay potency score (higher = more potent) was -0.00284.
TATATGGACAAAGAGAGTCTTT gave a sensor-assay potency score (higher = more potent) of -0.594.
Turning to TAACATGTTGTAATTCTTCTTA, the sensor-assay potency score (higher = more potent) amounted to 0.391.
Still for that read-out and setting: the value for TATAACATGGTCCTATAGCTTG was -1.11; that for TTAGTTGATCTAAAAACCCAAG was -1.13.
